Shn3 3UTR inh: inhibitors of Schnurri-3 3'UTR reporter in osteoblasts. 360,000 tested, 0.52% active. inhibition, % at 12.5 µM. Clone20 osteoblast Shn3 3'UTR firefly luciferase, 24 h;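 active = mean inhibition of at least 75% with every replicate also reaching 75%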
CF NFkB block: blocks PAF-induced NF-kB reporter in cystic fibrosis cells | KKLEB NF-kB-GFP reporter, GFP fluorescence overnight | inhibition, % at 5 µM | 360,000 tested, 0.86% active;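 active = at least 50% inhibition at 5 µM, scaled per plate between neutral and stimulator controls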;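 also: PAF is a Pseudomonas aeruginosa culture filtrate used as stimulus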
KKLEB tox: reduces viability of KKLEB cystic fibrosis airway cells | KKLEB CF airway cells viability, ATPlite luminescence, overnight; hits give low values; cells stimulated with P. aeruginosa culture filtrate | activity change (cytotoxicity), % at 5 µM | 360,000 tested, 0.36% active | AID 602141;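 active = corrected activity change at or below -50% at 5 µM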
HIF-2a inh: HIF-2a inhibition. 360,000 tested, 0.72% active. AID 624352. inhibition, % at 18.8 µM. 786-0 RCC cells HIF-2a reporter, luciferase luminescence, overnight;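 active = inhibition of the luminescence signal of 40% or more relative to plate controls, in a single-dose primary screen at 18.75 µM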
TRPM1 prom inh: reduces MITF-dependent TRPM1 promoter luciferase signal; inhibition, % at 12.5 µM; SK-MEL-5 TRPM1 promoter luciferase, 24 h; 330,000 tested, 0.83% active;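 active = mean inhibition across replicates of 60% or more, whatever share of single replicates reaches that level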
Peg3 prom inh: inhibitors of Peg3 promoter | HeLa PEG-Prom luciferase reporter, luminescence, overnight | inhibition, % at 20 µM | 360,000 tested, 1.7% active | AID 588405;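 active = inhibition of at least 50% at 20 µM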
CF NFkB inh conf: CF NF-kB inhibition confirmation, single concentration; shares compounds with CF NFkB block; 1,300 tested, 64% active; AID 602472; KKLEB CF airway cells, PAF-induced NF-kB-GFP fluorescence, overnight; inhibition, % at 5 µM; in the data active = inhibition above about 40%;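 also: stimulus PAF is a Pseudomonas aeruginosa filtrate and not platelet activating factor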
Mdm2-MdmX confirm: confirmation of inhibitors of human Mdm2/MdmX interaction, set 2; shares compounds with HIF-2a inh; inhibition, % at 8 µM; SaOS-2 split-luciferase Mdm2/MdmX complementation, luminescence; AID 504601; 740 tested, 99% active;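 active = mean inhibition of the luminescence signal across two replicates at or above 26 percent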
HIF-2a inh conf: HIF-2a inhibition, single concentration confirmation; shares compounds with HIF-2a inh; 786-0 RCC cells, HIF-2a luciferase reporter luminescence, overnight; inhibition, % at 18.8 µM; 1,800 tested, 56% active;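 active = mean inhibition across four replicates of at least 40 percent at the single tested concentration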
HIF-1a cs: counter-screen for HIF-2a inhibitors: HIF-1a inhibition in MiaPaCa-2 cells; MiaPaCa-2 HIF-1a luciferase reporter, desferoxamine, overnight; 1,800 tested, 72% active; shares compounds with HIF-2a inh; inhibition, % at 18.8 µM;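 active = mean inhibition of the reporter signal across four replicates at the single tested dose of 50% or more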
Hits are given with their value; - = inactive; . = not tested or not shown. This is a sample that favours compounds with a hit; in the whole collection about 2.7% have one here.

SMILES | Shn3 3UTR inh | CF NFkB block | KKLEB tox | HIF-2a inh | TRPM1 prom inh | Peg3 prom inh | CF NFkB inh conf | Mdm2-MdmX confirm | HIF-2a inh conf | HIF-1a cs
O=S(=O)(c1cccc2cnccc12)N1CCCNCC1 | - | 50 | - | - | - | - | 58 | . | . | .
Cc1ccc(C(=O)NCc2ccc3c(c2)OCO3)c(Cl)c1 | - | - | - | - | . | - | . | . | . | .
COc1cccc(C(O)c2ncc(-c3cccc4ccccc34)[nH]2)c1 (stereo unspecified) | - | - | - | - | . | - | . | . | . | .
N#C/C(=C\c1c(N(Cc2ccccc2)Cc2ccccc2)nc2ccccn2c1=O)C(N)=O | - | - | - | - | - | - | . | . | . | .
O=C1O[C@@H](c2ccccc2)C[C@@H](O)C(=O)CCCCc2ccccc21 | . | . | . | - | . | . | . | . | . | .
O=Nc1ccc(NO)c2ccccc12 | - | 85 | - | - | . | - | 54 | . | . | .
Cc1ccccc1NC(=O)c1ccccc1NC(=O)Cc1cccc2ccccc12 | - | - | - | - | - | - | . | . | . | .
COc1ccc(S(=O)(=O)c2c(O)c3ccc(C(=O)Nc4ccccc4Cl)cc3[nH]c2=O)cc1 | - | 75.7 | - | - | - | - | 69.3 | . | . | .
Cc1c(Cl)cccc1NC(=O)CSc1nc2ncc(Cl)cc2[nH]1 | - | 62 | - | - | - | - | 51 | . | . | .
CC(C)CC(NC(=O)CCC(=O)OCC(=O)[C@@]1(O)CCC2[C@@H]3CCC4=CC(=O)C=C[C@]4(C)C3[C@@H](O)C[C@@]21C)C(=O)O (stereo partly specified) | - | 83 | - | - | - | - | - | . | . | .
Cc1ccc(S(=O)(=O)Nc2nc3ccccc3nc2Nc2cccc(S(=O)(=O)N3CCCC3)c2)cc1 | - | 69 | - | - | - | - | 71 | . | . | .
O=C(Cn1ncc(Cl)c(Cl)c1=O)NC1CCCCC1 | - | 68 | - | 86 | 96 | 100 | - | 103 | - | 102
COc1ccccc1/C=C/C(=O)c1c2c(c(C)[nH]c1=O)CCCC2 | - | 54 | - | 73 | 64 | 98 | 51 | 103 | 63 | 88
COc1ccc(NC(=O)CNC(=O)Cc2cccc3ccccc23)cc1 | - | - | - | - | - | - | . | . | . | .
Cc1nnc(SCC(=O)NC2CCCC2)n1C(C)C | - | - | - | - | - | - | . | . | . | .
NNC(=O)C1CCN(S(=O)(=O)c2ccc(Cl)cc2)CC1 | - | - | - | - | - | - | . | . | . | .
O=C(NC1CCCCC1)c1ccc([N+](=O)[O-])o1 | - | - | - | - | - | - | . | . | . | .
Nc1ncc(-c2ccccc2)c(-c2ccc(O)cc2O)n1 | - | 51.2 | - | - | - | - | 68.7 | . | . | .
COc1ccc(-c2nc(NCCN(C)C)nc3ccsc23)c(C)c1 | - | - | - | - | . | - | . | . | . | .
O=C(Nc1nnc([C@@H]2C[C@H](O)[C@@H](CO)O2)s1)Nc1ccccc1Oc1ccccc1 | - | - | - | - | . | - | . | . | . | .
Cc1ccc2c(C)c(C(=O)N3CCC(C(N)=O)(N4CCCCC4)CC3)oc2c1C | - | - | - | - | . | - | . | . | . | .
CC(C)C[C@H](NC(=O)c1[nH]cnc1C(=O)Nc1ccc(CNC(=O)OC(C)(C)C)cc1)C(=O)OCc1ccccc1 | - | - | - | - | - | - | . | . | . | .
COc1cccc(-n2nc(C#N)c(Cl)cc2=O)c1 | 96 | 106 | - | 96 | 91 | 108 | - | 104 | . | .
c1nc(NCc2ccc3c(c2)OCO3)c2cc(-c3ccoc3)ccc2n1 | - | 82 | - | - | - | - | 92 | 88 | . | .
Cc1ccc(NC(=O)CN(C)C(=O)Cn2ncc(Cl)c(Cl)c2=O)cc1 | - | 68 | - | 97 | 90 | 102 | - | . | 100 | 106
CCN(CC)S(=O)(=O)c1cccc(NC(=O)Nc2cccc(C(F)(F)F)c2)c1 | - | 63 | - | 41 | - | - | - | 95 | - | 102
